# Reference: PubChem BioAssay
# Activity calls are given as the source filed them.
# Columns and labels:
# [1] = test system: Plasmodium falciparum Sir2 (PF13_0152, Sir2A); assay: pfSir2 binders on small-molecule microarrays, primary screen, biochemical, small-molecule microarray, 635 nm fluorescence (AID 1098); settings: small-molecule microarray binding, fluorescence 635 nm; higher = more signal;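 note: score merges spot fluorescence intensity with its signal-to-noise ratio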
# [2] = small-molecule microarray binders of probe aDKK1, primary screen, biochemical, biotinylated probe, 635/667 nm fluorescence (AID 1099); settings: higher = more signal;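 note: score merges 667nm spot fluorescence with signal to noise across triplicate slides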
# [3] = small-molecule microarray binders of probe aCHRDL2, primary screen, biochemical, biotinylated probe, 635/667 nm fluorescence (AID 1100); settings: higher = more signal
# [4] = splicing luciferase reporter signal modulators, primary screen, spliceosome inhibition project, cell-based, HEK293, splice +/- reporter (AID 1101); settings: luminescence, 24 h, higher = more signal, called active from +8 up or from −8 down;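 note: HEK293 cells carrying a splicing-competent luciferase reporter gene; test concentration not given here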
# [5] = molecular target: Fibroblast growth factor 10 (Homo sapiens) (UniProt O15520); assay: FGF10 binders on small-molecule microarrays, primary screen, biochemical, small-molecule microarray, 635 nm fluorescence (AID 1102); settings: FGF10 binding, fluorescence 635 nm, higher = more signal
# Chain of Fibroblast growth factor 10 (Homo sapiens) (O15520 whole entry, looked up): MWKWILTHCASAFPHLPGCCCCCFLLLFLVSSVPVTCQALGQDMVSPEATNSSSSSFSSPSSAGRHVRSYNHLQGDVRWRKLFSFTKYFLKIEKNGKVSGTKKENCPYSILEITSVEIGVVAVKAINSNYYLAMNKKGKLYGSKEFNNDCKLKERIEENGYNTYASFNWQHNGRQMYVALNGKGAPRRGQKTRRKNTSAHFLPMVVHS
# [6] = test system: glycogen synthase kinase-3 (GSK3A per assay name; protocol says GSK3B); assay: GSK3 binders on small-molecule microarrays, primary screen, biochemical, small-molecule microarray, 635 nm fluorescence, GSK3A (AID 1103); settings: small-molecule microarray binding, fluorescence 635 nm; higher = more signal; note: the record names both GSK3A and GSK3B
# [7] = molecular target: Epidermal growth factor receptor (Homo sapiens) (UniProt P00533); assay: EGFR binders on small-molecule microarrays, primary screen, biochemical, small-molecule microarray, 635 nm fluorescence (AID 1104); settings: EGFR binding, higher = more signal;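 note: score merges 667 nm emission intensity with spot signal to noise over triplicate slides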
# Chain of Epidermal growth factor receptor (Homo sapiens) (P00533 whole entry, looked up): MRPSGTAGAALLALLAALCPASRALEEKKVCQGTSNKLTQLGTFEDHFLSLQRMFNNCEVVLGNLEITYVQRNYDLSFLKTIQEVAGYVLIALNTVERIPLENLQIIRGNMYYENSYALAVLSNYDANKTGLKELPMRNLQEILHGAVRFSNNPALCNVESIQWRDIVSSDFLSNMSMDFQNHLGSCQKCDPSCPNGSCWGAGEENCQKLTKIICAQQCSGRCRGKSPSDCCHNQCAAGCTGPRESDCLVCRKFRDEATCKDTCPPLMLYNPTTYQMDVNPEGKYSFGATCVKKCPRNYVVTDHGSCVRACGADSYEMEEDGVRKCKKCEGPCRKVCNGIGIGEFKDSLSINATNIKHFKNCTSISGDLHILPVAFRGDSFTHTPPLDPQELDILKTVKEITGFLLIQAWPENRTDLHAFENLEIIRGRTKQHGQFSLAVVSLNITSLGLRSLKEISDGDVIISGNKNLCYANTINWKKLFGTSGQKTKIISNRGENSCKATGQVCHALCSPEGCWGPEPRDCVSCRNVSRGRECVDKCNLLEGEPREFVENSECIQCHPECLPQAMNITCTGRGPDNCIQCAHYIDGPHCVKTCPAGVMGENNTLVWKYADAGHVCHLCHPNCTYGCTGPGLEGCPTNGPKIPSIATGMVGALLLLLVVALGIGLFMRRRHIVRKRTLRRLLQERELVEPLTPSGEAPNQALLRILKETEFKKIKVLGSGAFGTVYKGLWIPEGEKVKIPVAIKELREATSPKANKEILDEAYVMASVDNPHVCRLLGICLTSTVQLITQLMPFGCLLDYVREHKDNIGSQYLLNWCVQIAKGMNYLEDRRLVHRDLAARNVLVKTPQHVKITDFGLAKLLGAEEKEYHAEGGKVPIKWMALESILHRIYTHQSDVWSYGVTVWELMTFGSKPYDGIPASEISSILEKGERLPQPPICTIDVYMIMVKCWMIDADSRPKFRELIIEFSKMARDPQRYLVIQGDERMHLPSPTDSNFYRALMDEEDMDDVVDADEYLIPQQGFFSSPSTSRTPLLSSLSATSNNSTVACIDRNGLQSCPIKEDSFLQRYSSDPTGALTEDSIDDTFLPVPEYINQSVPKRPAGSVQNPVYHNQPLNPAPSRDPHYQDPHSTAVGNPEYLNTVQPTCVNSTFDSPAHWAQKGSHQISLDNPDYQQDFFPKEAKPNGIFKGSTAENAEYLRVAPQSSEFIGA
# [8] = molecular target: Follistatin-related protein 3 (Homo sapiens) (UniProt O95633); assay: FSTL3 binders on small-molecule microarrays, primary screen, biochemical, small-molecule microarray, 635 nm fluorescence (AID 1105); settings: FSTL3 binding, higher = more signal;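 note: score merges emission near 667 nm and signal to noise per printed spot across three slides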
# Chain of Follistatin-related protein 3 (Homo sapiens) (O95633 whole entry, looked up): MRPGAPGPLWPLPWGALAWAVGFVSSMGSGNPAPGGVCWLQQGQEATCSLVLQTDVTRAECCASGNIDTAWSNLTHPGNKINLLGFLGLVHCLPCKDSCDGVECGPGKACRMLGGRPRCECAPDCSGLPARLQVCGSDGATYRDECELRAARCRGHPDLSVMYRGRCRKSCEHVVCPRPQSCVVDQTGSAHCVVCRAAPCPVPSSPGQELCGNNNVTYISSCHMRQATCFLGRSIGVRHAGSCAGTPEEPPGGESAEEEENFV
# [9] = molecular target: Dickkopf-related protein 1 (Homo sapiens) (UniProt O94907); assay: DKK1 binders on small-molecule microarrays, primary screen, biochemical, small-molecule microarray, 635 nm fluorescence scan (AID 1106); settings: DKK1 binding, higher = more signal;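 note: score merges emission near 667 nm with signal to noise over three replicate slides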
# Chain of Dickkopf-related protein 1 (Homo sapiens) (O94907 whole entry, looked up): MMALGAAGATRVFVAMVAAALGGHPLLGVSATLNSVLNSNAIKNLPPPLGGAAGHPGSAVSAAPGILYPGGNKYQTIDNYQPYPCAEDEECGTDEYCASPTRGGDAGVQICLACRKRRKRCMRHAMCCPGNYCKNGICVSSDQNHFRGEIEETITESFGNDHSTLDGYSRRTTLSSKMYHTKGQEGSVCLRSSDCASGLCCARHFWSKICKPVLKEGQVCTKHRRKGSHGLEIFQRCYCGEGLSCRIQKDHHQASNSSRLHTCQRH
# [10] = test system: Inhibin beta A chain (activin A); assay: INHBA (activin A) binders on microarrays, primary screen, biochemical, small-molecule microarray, 635 nm fluorescence scan (AID 1107); settings: small-molecule microarray binding, higher = more signal;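 note: mouse activin A protein probed at 4.33 µg/mL on printed slides; score merges bound-protein fluorescence near 667 nm with spot signal-to-noise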
# [11] = test system: Human papillomavirus type 1a protein E7 (residues 44-93); assay: HPV1a E7 fragment binders on microarrays, primary screen, biochemical, small-molecule microarray, residues 44-93, 635 nm fluorescence (AID 1108); settings: small-molecule microarray binding, fluorescence 635 nm; higher = more signal;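 note: E7 fragment applied at 1 µg/mL in TBST for 1 h at 4 C; score combines spot fluorescence with its signal to noise ratio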
# [12] = modulators of HCV replicon luciferase signal, primary screen, HCV replication inhibitor project, Huh7 cells, luciferase reporter (AID 1109); settings: 48 h, higher = more signal;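 note: huh7 hepatoma cells harbouring a luciferase neomycin HCV replicon reporter; luciferase luminescence as measure of HCV replicon replication; test concentration not given here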
# [13] = molecular target: Left-right determination factor 2 (Homo sapiens) (UniProt O00292); assay: LEFTY2 binders on small-molecule microarrays, primary screen, biochemical, small-molecule microarray, 635 nm fluorescence scan (AID 1110); settings: LEFTY2 binding, higher = more signal
# Chain of Left-right determination factor 2 (Homo sapiens) (O00292 whole entry, looked up): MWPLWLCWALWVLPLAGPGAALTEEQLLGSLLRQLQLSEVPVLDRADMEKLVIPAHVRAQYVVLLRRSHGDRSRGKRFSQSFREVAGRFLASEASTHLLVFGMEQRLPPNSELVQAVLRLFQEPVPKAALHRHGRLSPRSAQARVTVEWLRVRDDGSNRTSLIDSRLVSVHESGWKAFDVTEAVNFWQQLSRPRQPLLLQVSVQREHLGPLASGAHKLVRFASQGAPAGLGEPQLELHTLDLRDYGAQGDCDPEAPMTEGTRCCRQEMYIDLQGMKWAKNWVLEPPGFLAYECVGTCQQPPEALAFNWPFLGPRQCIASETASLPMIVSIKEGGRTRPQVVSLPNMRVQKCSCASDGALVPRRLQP
# [14] = molecular target: Calmodulin-1 (Homo sapiens) (UniProt P0DP23); assay: CALM1 binders on microarrays, EGTA buffer, profiling panel, biochemical, small-molecule microarray, Cy5-labelled CALM1 (AID 1111); settings: Cy5-CALM1 binding fluorescence, higher = more signal;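 note: labelled calmodulin applied in Tris saline Tween buffer holding calcium plus EGTA and DTT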
# [15] = molecular target: Calmodulin-1 (Homo sapiens) (UniProt P0DP23); assay: calcium-bound CALM1 binders on microarrays, profiling panel, artefact control for SMM control-protein annotation, biochemical, small-molecule microarray, Cy5-labelled CALM1, plus calcium (AID 1112); settings: Cy5-CALM1 binding fluorescence, higher = more signal;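 note: score merges spot fluorescence with signal to noise from triplicate slides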
# [16] = small-molecule microarray binders of probe aWnt5a, primary screen, biochemical, biotinylated probe, 635/667 nm fluorescence (AID 1113); settings: higher = more signal;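 note: score merges 667 nm fluorescence intensity with signal-to-noise per printed feature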
# [17] = small-molecule microarray binders of probe aShh, primary screen, biochemical, biotinylated probe, 635/667 nm fluorescence (AID 1114); settings: higher = more signal;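 note: probe is biotin-labelled aShh protein from a stem cell growth factor screen; measures binding of labelled protein to compounds printed on the slide; score merges feature fluorescence at 667 nm with signal-to-noise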
# [18] = small-molecule microarray binders of probe aNog, primary screen, biochemical, biotinylated probe, 635/667 nm fluorescence (AID 1115); settings: higher = more signal;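 note: probe is biotinylated aNog protein used at 0.15 µg/mL for 1 h at 4 C; z-score combines 667 nm fluorescence of each spot with its signal to noise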
# [19] = molecular target: Torsin-1A-interacting protein 1 (Homo sapiens) (UniProt Q5JTV8); assay: LAP1 binders from COS7 cell lysate, primary screen, small-molecule microarray, 635/667 nm fluorescence (AID 1116); settings: COS7-hLAP1 lysate binding, 635 nm fluorescence, higher = more signal
# Chain of Torsin-1A-interacting protein 1 (Homo sapiens) (Q5JTV8 whole entry, looked up): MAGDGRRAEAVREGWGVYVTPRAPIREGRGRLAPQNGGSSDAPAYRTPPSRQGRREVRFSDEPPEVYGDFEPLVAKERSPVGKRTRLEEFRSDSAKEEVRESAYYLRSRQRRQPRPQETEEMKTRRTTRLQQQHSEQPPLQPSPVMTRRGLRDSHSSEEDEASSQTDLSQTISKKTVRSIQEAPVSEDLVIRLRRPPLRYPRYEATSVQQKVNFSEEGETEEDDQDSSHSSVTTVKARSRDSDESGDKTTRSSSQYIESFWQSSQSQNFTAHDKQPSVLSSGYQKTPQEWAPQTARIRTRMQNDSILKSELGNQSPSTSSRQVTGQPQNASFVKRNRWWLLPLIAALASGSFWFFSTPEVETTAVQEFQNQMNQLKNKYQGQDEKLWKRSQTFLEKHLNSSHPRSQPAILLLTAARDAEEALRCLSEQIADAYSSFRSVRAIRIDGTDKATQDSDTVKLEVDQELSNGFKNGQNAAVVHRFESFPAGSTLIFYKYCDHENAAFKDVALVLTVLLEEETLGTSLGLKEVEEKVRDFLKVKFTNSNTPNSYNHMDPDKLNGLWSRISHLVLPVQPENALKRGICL
# [20] = molecular target: Alpha-bungarotoxin (Bungarus multicinctus) (UniProt P60615); assay: alpha-bungarotoxin binders on microarray, profiling panel, artefact control for SMM control protein annotation, biochemical, small-molecule microarray, Alexa647 label, 635/667 nm fluorescence (AID 1117); settings: alpha-BTX-A647 binding fluorescence, higher = more signal
# Chain of Alpha-bungarotoxin (Bungarus multicinctus) (P60615 whole entry, looked up): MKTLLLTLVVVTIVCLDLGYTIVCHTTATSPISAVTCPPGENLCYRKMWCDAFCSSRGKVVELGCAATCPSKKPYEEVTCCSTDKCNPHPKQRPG
SMILES,composite z-score [1],composite z-score [2],composite z-score [3],z-score [4],composite z-score [5],composite z-score [6],composite z-score [7],composite z-score [8],composite z-score [9],composite z-score [10],composite z-score [11],z-score [12],composite z-score [13],composite z-score [14],composite z-score [15],composite z-score [16],composite z-score [17],composite z-score [18],composite z-score [19],composite z-score [20]
CCC[C@@H]1C=C(C(=O)OCC)[C@H](c2ccccc2)N1S(=O)(=O)c1ccc(C)cc1,0.58,0.852,1.02,-0.141 (inactive),0.977,1.32,0.623,1.25,0.117,0.789,1.04,-1.84,1.06,1.99,0.409,0.145,-0.195,-0.413,1.69,1.26
C=CCOC(=O)[C@H]1[C@@H]2C(=O)O[C@@H](c3ccccc3)[C@@H](c3ccccc3)N2[C@@H](c2ccc(OCCOC(=O)[C@@H]3C[C@@H]4C(=O)N[C@@H](Cc5ccccc5)C(=O)N4[C@@H]3c3ccc(O)cc3)cc2)[C@]12C(=O)Nc1ccccc12,1.34,-0.271,-0.25,0.878 (inactive),1.18,1.29,0.328,0.953,0.973,-0.0812,1.35,-1.85,0.747,1.48,0.0137,-0.124,-0.232,0.281,0.409,0.948
COCCOC(=O)N1C(=O)[C@@]2(c3cc(C#CC4=CCCCC4)ccc31)[C@H](C(=O)N1CCc3cc(OC)c(OC)cc3C1)[C@H]1C(=O)O[C@H](c3ccccc3)[C@H](c3ccccc3)N1[C@@H]2c1ccc(O)cc1,1.04,0.26,-0.0061,-0.258 (inactive),0.438,1.12,1.32,0.583,0.391,0.732,1.42,-0.934,0.761,1.74,0.673,0.18,0.482,0.707,1.34,0.967
O=C1NC(=O)C2C1C=CC(C(O)c1cccc(O)c1)N2Nc1ccc(Cl)cc1Cl (stereo not given),-0.195,0.454,0.815,1.16 (inactive),0.0046,-0.607,-0.531,-0.358,-0.555,0.519,-0.429,-0.591,-0.715,0.741,0.675,-0.104,-0.212,-0.237,-0.369,0.369
C=C(COC)/C(=C/C[C@@H](OC(C)=O)c1ccccc1OCCO)c1cc(C(=O)OC)ccc1OC,1.01,-0.0445,0.012,0.846 (inactive),1.23,-0.208,-0.676,-0.0333,-0.343,0.416,1.3,-2.3,-0.145,-0.249,-0.808,-0.1,0.0469,0.0502,1.46,0.324
CCOC(=O)C1=CC[C@@H](c2ccc(F)cc2)N(S(=O)(=O)c2ccc(C)cc2)[C@H]1c1ccc([N+](=O)[O-])cc1,0.681,0.0684,0.373,-0.689 (inactive),0.914,0.988,-0.24,0.485,-0.453,0.537,1.34,-1.05,-0.248,1.56,-0.171,0.0323,-0.138,-0.158,0.341,0.937
COCCOC(=O)N1C(=O)[C@@]2(c3cc(C#CC4(O)CCCCCC4)ccc31)[C@H](c1ccc(OCCO)cc1)N1[C@H](c3ccccc3)[C@H](c3ccccc3)OC(=O)[C@H]1[C@@H]2C(N)=O,1.37,0.0809,0.0419,-1.47 (inactive),1.14,1.31,0.883,1.22,0.617,1,0.448,-2.2,0.547,1.04,-0.111,-0.0472,0.199,0.53,1.73,1.9
COc1cc2c(cc1O)C(C1CC1)N(Cc1ccc([N+](=O)[O-])o1)CC2 (stereo not given),1.53,0.158,0.391,-0.28 (inactive),0.839,0.812,0.117,0.228,-0.327,0.822,1.29,-0.498,-0.423,1.82,1.21,-0.0924,-0.291,1.73,1.04,0.42
COCCOC(=O)N1C(=O)[C@@]2(c3cc(C#CCCO)ccc31)[C@H](c1ccccc1OCCO)N1[C@H](c3ccccc3)[C@H](c3ccccc3)OC(=O)[C@H]1[C@@H]2C(=O)N1CCc2cc(OC)c(OC)cc2C1,1.12,0.161,0.395,-0.221 (inactive),1.34,1.28,0.529,1.39,0.421,0.504,1.42,-1.36,0.507,1.07,0.0615,-0.0882,-0.0119,-0.0331,1.52,1.49
O=C1O[C@H](c2ccccc2)[C@H](c2ccccc2)N2[C@H]1[C@@H](C(=O)N1CCN(c3ncccn3)CC1)[C@]1(C(=O)Nc3ccccc31)[C@H]2c1ccc(O)cc1,0.612,0.571,0.544,-0.117 (inactive),0.506,0.799,-0.149,-0.0987,0.165,0.0112,1.43,-1.9,-0.412,1.28,0.618,-0.0643,-0.119,0.265,-0.15,0.593
N[C@@H](Cc1ccccc1)Cn1cc(C2(O)CCCCC2)nn1,-0.431,-0.149,0.174,0.242 (inactive),-0.493,-0.507,0.0669,-0.133,-0.0564,-0.239,0.488,0.118,0.0904,0.816,-0.431,-0.0236,0.23,-0.0827,0.228,0.967
